Pf growth 48h – P. falciparum growth inhibition at 48 hours (one generation); P. falciparum luciferase growth in erythrocytes, 48 h; Potency, µM (series often up to 28.7 µM), inactives show at the highest dose activity change, negative = inhibition, actives largely listed as inhibitors; 5.9% of 310,000 active; AID 504832; note: potency is the fitted concentration of half-maximal effect
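Compounds are pin-transferred into medium, infected erythrocytes (2% hematocrit, 0.1% parasitemia final) are added, and plates sit one parasite generation at 37 C in 5% CO2. Detection reagent is then added and luminescence measured.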
HCMV inh – blocks human cytomegalovirus replication; activity change, negative = inhibition, % at 57.5 µM; HFF cells, HCMV-luciferase reporter, 72 h; hits give low values; 4.5% of 410,000 active; in the data active = activity change below about -60%; inconclusive = no clear call, values can overlap the other calls; inactive = above about -39%
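Inhibition of viral replication was scored as loss of reporter luminescence in HFFs infected with HCMV-luciferase (MOI 1 PFU/cell) for 72 h; compounds tested at 2 doses, normalized to buffer and Salinomycin controls.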
Pf growth 96h – P. falciparum growth inhibition at 96 hour, primary screen for plastid delayed-death inhibitors | 6.9% of 320,000 active | P. falciparum luciferase reporter growth, 96 h | Potency, µM (top dose mostly 28.7 µM), inactives show top-dose activity change, negative = inhibition, most hits filed as inhibitors; note: potency is the fitted concentration of half-maximal effect
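Cell-based qHTS: luciferase-tagged P. falciparum in erythrocytes (2% hematocrit, 0.05% parasitemia final) incubated with compounds for 96 hours, 37 C, 5% CO2; luciferase detection reagent then added and luminescence measured.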
HCV inhibitor – HCV inhibition; Huh7.5.1 HCVcc-Cre infection, luciferase reporter, 44 h; Potency, µM (titrated, usually from 41.8 µM), without a hit: top-dose activity change, negative = inhibition, usual class: inhibitors; 3.4% of 340,000 active; AID 651820; note: potency is the fitted concentration of half-maximal effect
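1,000 cells/well; 4 h culture; + compound; + HCVcc-Cre (~0.5 moi); 44 h; luciferase substrate, RT 15 min; read 15 sec.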
* hit, by the source's call; u = inconclusive; x = no result given; [ ] = dose if it differs, or a comment. Only some compounds are listed: those with a hit (about 13% of all), similar ones and a draw of the others. Unless noted, calls come from the whole dose curve; as a rule, active = well fitted inhibition curve with a large enough effect; inconclusive = small, poorly fitted or top-dose-only effect, or another doubt; inactive = no such curve, though single readings can be large or run the other way. % is set by controls: 0 for no effect and ±100 for the full control effect.

SMILES	Pf growth 48h	HCMV inh	Pf growth 96h	HCV inhibitor
c1ccc(Nc2c3c(nc4ncnn24)CCC3)cc1	-5%	30	12µM*	8%
Cc1c(C(=O)OCCOc2ccccc2)[nH]c2c1C(=O)CC(c1ccc(C(C)(C)C)cc1)C2 (configuration not stated)	x	-2	x	x
C[C@@H](NC(=O)c1nc[nH]c1C(=O)N[C@@H](Cc1ccccc1)C(=O)OCc1ccccc1)c1ccccc1	u	46	u	-3%
Oc1cc(-c2ccc(N3CCCCC3)nc2)cc2cccnc12	4.1µM*	x	2.9µM*	x
CC(=O)c1ccc2c(c1)Nc1ccccc1S2	-6%	-9	x	u
Cc1ccc(SCC(=O)Nc2cc(S(=O)(=O)N3CCCCC3)ccc2C)cc1	x	-32	x	u
Cc1nc(P(=O)(c2ccccc2)c2ccccc2)c(N2CCOCC2)o1	u	11	2%	20%
COc1ccc(Cc2c(C3CCCCC3)nc3ccc(C)cn23)c(C)c1	x	11	x	x
Cc1nc(NC(=O)CC(C)C)sc1-c1csc(Nc2ccc(Cl)cc2)n1	10µM*	-22	4.7µM*	7.1µM*
CC(C(=O)Nc1ccccc1C(F)(F)F)n1nc(-c2ccccc2)c2c(c1=O)CCCC2 (configuration not stated)	x	-36	x	x
CCCOC(C(=O)OC1CCN(C)CC1)(c1ccccc1)c1ccccc1	12µM*	x	12µM*	x
c1ccc2nc(OCCN3CC3)ccc2c1	u	-64*	u	u
CCc1cc(Cn2nc(-c3ccccc3)cc2C(=O)NCCOC)on1	u	-8	-12%	0%
Cc1ccc(S(=O)(=O)N2CCCCC2)cc1NC(=O)CCCOc1ccccc1	u	-6	u	10µM*
COc1cc(SC)ccc1C(=O)OCC(=O)N1CC(=O)Nc2ccccc21	x	7	x	10µM*
CN(Cc1ccccc1)C(=O)c1cccc(NC(=O)Cc2cccc([N+](=O)[O-])c2)c1	x	u	x	2.8µM*
O=C(Nc1cccc(-c2cccc(Cl)c2)c1)C1CCN(CC2CCOC2)CC1 (configuration not stated)	8.3µM*	u	23%	10µM*
COc1ccc(-c2cc(C(=O)N3CCN(c4ccccc4)CC3)c3ccccc3n2)cc1	7%	70	-17%	u
COc1ccc(Cl)cc1C(=O)NCCN1CCOCC1	-6%	56	u	0%
CCOC(=O)c1ccccc1NC(=O)c1cc2c(s1)-c1ccccc1SC2	x	17	x	x
Cc1c(C(=O)N2CCC(C)CC2)c(S(=O)(=O)Nc2cccc(C#N)c2)c(C)n1C	x	59	x	x
Cc1cc2c(cc1C)NC(c1cccc(Br)c1)=C(N(Cc1ccccc1)C(=O)C(=O)c1ccccc1)C(=O)N2	x	-6	x	x
COc1cccc(Cc2nc3ccccc3nc2SCC(=O)Nc2cccc(C)c2)c1	x	-2	x	x
Cc1ccc(NC(=O)c2oc3ccc(S(=O)(=O)N4CCCCC4)cc3c2C)c(C)c1	x	8	x	x
COc1ccc(NC(=O)Cn2c(=O)oc3cc(S(=O)(=O)N4CCCC4)ccc32)c(OC)c1	3%	-23	6.6µM*	-11%
SMILES	Pf growth 48h	HCMV inh	Pf growth 96h	HCV inhibitor
Cc1noc(C)c1S(=O)(=O)N1CCCC(C(=O)NCc2ccccc2Cl)C1 (configuration not stated)	1%	-6	5.9µM*	7%
O=S(=O)(Nc1ccc(N=Nc2ccccc2)cc1)c1ccccc1	36%	-11	-9%	-2%
Cc1ccc(C(=O)Nc2ccccc2C(=O)NCc2cccnc2)cc1	u	-33	10µM*	-5%
Cc1ccc(Nc2nc(C(=O)N3CCC(C(=O)N4CCN(C)CC4)CC3)cs2)cc1	7%	26	x	-10%
CCOc1ccc(C(=O)Nc2cccc(-n3cnnn3)c2)cc1OCC	u	1	-20%	u
N#CC(C#N)=NNc1ccc([N+](=O)[O-])cc1	u	-91*	u	11µM*
O=C(Cn1c(=O)nc(-c2ccccc2)c2ccccc21)NCc1ccccc1Cl	x	92	x	x
CCCCC(=O)Nc1nc(C)c(-c2csc(Nc3ccccc3OC)n2)s1	u	-36	u	-27%
Cc1cc(N2CCN(c3ccc(F)cc3)CC2)nc2cc(O)ccc12	x	-31	7.4µM*	-12%
Cc1ccc(-c2csc(-c3cc4c([nH]c3=O)CC(c3ccccc3)CC4=O)n2)cc1 (configuration not stated)	x	0	x	x
C=C(C)COc1ccc(-c2ncncc2-c2ccccc2OC)c(O)c1	13µM*	-69*	u	u
COc1ccc(OC)c(/C=C/C(=O)Nc2cccc(S(=O)(=O)NC3=NCCCCC3)c2)c1	10µM*	-18	u	u
Cc1ccccc1OCC(O)Cn1c(Br)nc2c1c(=O)n(C)c(=O)n2C (configuration not stated)	14%	-4	u	u
COc1ccc(-c2nc3ccccc3o2)cc1NC(=O)COc1ccc(C(C)(C)C)cc1	x	96	x	x
O=C(O)c1ccc2c(c1)C(=O)N(c1ccccc1-c1ccccc1)C2=O	12%	-16	-12%	17%
CSc1ncc(C(=O)N2CCN(c3cccc(C(F)(F)F)c3)CC2)c(C)n1	x	-28	x	x
CCOc1cccc2sc(N(CCCN(C)C)C(=O)c3ccc(C(=O)c4ccccc4)cc3)nc12	u	-77*	10µM*	u
COc1ccc(CCNCc2ccc(OCc3ccc(Cl)nc3)c(OC)c2)cc1OC	x	-25	12µM*	u
COc1ccc(S[C@]2(C(=O)N3CCCC3)CC(=O)N(c3ccc(C#N)cc3)[C@@H]2c2ccc(OC)cc2)cc1	x	-25	x	x
O=C(NC1CCCCC1)c1ccccc1NC(=S)NC(=O)C1CCC1	0%	-62*	u	3%
COc1ccc(/C=C/c2c([N+](=O)[O-])c(=O)n(C)c(=O)n2C)cc1	u	10	13µM*	2%
Cc1c2cnn(-c3ccccc3)c(=O)c2c(C)n1CCCC(=O)Nc1cc(F)ccc1F	x	-12	x	x
CCc1nn2c(=O)cc(COC(=O)CNC(=O)c3ccccc3)nc2s1	x	-14	x	x
COc1ccc([C@]23Cc4c(ccc5ccccc45)C(O2)C2=C(CC4(CCCCC4)OC2=O)O3)cc1	10%[5.75 µM]	x	u	x
O=C(C[C@@H]1C=C[C@@H](NC(=O)C2CC2)[C@@H](CO)O1)NCc1ccccc1Cl	x	-62*	x	x
O=C(CSC1=Nc2ccccc2C2CC=NN12)Nc1ccc2c(c1)OCO2 (configuration not stated)	0%	50	3%	u
Cc1ccccc1-n1c(SCC(=O)c2c(N)n(C3CC3)c(=O)[nH]c2=O)nnc1N1CCOCC1	u	-30	13µM*	4%
CN(C)c1ccc(P(=O)(OCc2ccccc2)C(O)c2ccc(Br)cc2)cc1 (configuration not stated)	u	16	u	1%
O=C(C1=C[C@@H](c2ccc(Br)cc2)C[C@@H](OCc2ccc(CO)cc2)O1)N1CCN(Cc2ccccc2)CC1	u	x	12µM*	u

Screening data from PubChem.
